Results on 38 molecules are retold here after PubChem BioAssay (NCATS).

“And” between values parts separate entries of the source, which are not always exact repeats. Identical values can stand only once. Inconclusive results are not listed. A call without a number means that no potency is given here. The source made the active and inactive calls. Unless noted, the call rests on the fitted dose curve.

Chain of Peroxisome proliferator-activated receptor gamma (Homo sapiens) (P37231 whole entry, looked up): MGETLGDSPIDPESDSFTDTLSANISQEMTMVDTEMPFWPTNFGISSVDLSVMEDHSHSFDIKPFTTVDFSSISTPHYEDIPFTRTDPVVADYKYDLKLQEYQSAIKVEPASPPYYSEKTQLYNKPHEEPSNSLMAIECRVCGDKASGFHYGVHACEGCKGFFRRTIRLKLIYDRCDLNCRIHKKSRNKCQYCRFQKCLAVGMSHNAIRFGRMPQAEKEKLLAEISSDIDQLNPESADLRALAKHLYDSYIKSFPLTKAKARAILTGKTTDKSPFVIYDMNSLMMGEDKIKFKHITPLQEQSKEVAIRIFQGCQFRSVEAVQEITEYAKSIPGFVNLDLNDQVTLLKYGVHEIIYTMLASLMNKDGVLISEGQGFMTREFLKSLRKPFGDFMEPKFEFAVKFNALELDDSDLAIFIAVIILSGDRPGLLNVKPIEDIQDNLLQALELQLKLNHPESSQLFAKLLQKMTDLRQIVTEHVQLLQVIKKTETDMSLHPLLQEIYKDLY
Chain of Vitamin D3 receptor (Homo sapiens) (P11473 whole entry, looked up): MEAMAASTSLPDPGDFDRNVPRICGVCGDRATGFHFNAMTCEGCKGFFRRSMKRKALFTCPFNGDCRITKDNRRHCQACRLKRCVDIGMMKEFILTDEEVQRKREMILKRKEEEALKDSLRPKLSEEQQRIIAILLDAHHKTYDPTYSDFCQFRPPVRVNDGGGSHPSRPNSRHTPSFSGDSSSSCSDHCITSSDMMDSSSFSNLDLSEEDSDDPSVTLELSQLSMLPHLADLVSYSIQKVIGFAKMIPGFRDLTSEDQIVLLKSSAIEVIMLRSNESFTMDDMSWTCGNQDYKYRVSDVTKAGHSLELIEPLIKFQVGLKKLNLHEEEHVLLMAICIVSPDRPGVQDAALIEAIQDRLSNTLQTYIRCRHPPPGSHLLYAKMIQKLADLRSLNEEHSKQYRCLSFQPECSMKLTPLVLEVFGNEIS

Tested on in one test: not listed separately
In words: qHTS assay for small molecule antagonists of peroxisome proliferator-activated receptor delta signaling (AID 588535; active means well fitted inhibition curve with a large enough effect in the signal ratio, with a control signal flat, not every such curve was filed as active; the % refers to the signal ratio;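 on max response: cells co-treated with a PPAR-delta agonist as stimulator during compound exposure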). To be noted: HEK293T PPARd-UAS-bla, beta-lactamase FRET ratio, 18 h; 460 nm channel. The essentials:
(§1)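 Fluorescence from CCF4-loaded GeneBLAzer PPAR-delta-UAS-bla HEK293T cells (2 hrs RT loading) quantified reporter inhibition after an 18 hr, 37 C compound exposure across a titration.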
Background: Quantitative high-throughput screening tests each substance at several concentrations.
For the molecule `C=C(Cl)CCl`, the max response worked out at 15.9%.

On to `CC12CC1(C)C(=O)N(c1cc(Cl)cc(Cl)c1)C2=O` (configuration not stated), for which the max response is -1.5% and 19.3%.

In the case of `Cl/C=C/Cl`, the max response is -19.1%.

Turning to `CCCCOCC1CO1` (configuration not stated), the max response stood at 13.9%.

With `O=C(O)c1cccc(Cl)c1`, the max response stood at 30.4%.

As to `C1CC2OC2CC1C1CO1` (configuration not stated), the max response was 13.2%.

For the molecule `Oc1c(Cl)cccc1Cl`, the max response turned out to be 38.7%.

Regarding `ClCCOCCCl`, the max response worked out at 5.43%.

Take `CCNCC`: the max response worked out at 21.4%.

Consider `CC(C)C#N`, for which the max response was -11.5%.

`Cl/C=C\Cl`: the max response was -22.4%.

For `c1ccc2c(c1)CCNC2`, the max response was found to be 5.94%.

Turning to `CCBr`, the max response was found to be 13.3%.

`O=[N+]([O-])c1ccc(Cl)c(Cl)c1Cl`: the max response is -19.7%.

For `N#CCCC#N`, the max response was determined as 18.6%.

As for `Cc1ccccc1[N+](=O)[O-]`, the max response is -51%.

As for `C=CC(=O)OCCN(C)C`, the max response was determined as 29.8%.

Take `CC(C)(C)C(O)(CCc1ccc(Cl)cc1)Cn1cncn1` (configuration not stated): the max response is -43.6% and 58.8%.

As to `CN=C=O`, the max response came to 61.5%.

Regarding `c1ccc(C2CO2)cc1` (configuration not stated), the max response was -22%.

In the case of `OCC(Cl)CCl` (configuration not stated), the max response was -16%.

In the case of `COc1ccc(C=O)cc1`, the max response worked out at 2.98%.

Turning to `Nc1ccc(Cl)c(Cl)c1`, the max response was -10.6%.

As to `CC(=O)CCC(C)=O`, the max response was -12.7%.

Consider `C=CC(=O)OCC(CC)CCCC` (configuration not stated), for which the max response was 10.4% and 11.2%.

In the case of `CC(C#N)CCC#N` (configuration not stated), the max response turned out to be 27.1%.

For a further test, the target named is Peroxisome proliferator-activated receptor delta (Homo sapiens) (UniProt Q03181). The description is as above. To be noted: HEK293T PPARd-UAS-bla, beta-lactamase FRET ratio, 18 h; series mostly up to 76.7 µM. The method in brief: as §1
Chain of Peroxisome proliferator-activated receptor delta (Homo sapiens) (Q03181 whole entry, looked up): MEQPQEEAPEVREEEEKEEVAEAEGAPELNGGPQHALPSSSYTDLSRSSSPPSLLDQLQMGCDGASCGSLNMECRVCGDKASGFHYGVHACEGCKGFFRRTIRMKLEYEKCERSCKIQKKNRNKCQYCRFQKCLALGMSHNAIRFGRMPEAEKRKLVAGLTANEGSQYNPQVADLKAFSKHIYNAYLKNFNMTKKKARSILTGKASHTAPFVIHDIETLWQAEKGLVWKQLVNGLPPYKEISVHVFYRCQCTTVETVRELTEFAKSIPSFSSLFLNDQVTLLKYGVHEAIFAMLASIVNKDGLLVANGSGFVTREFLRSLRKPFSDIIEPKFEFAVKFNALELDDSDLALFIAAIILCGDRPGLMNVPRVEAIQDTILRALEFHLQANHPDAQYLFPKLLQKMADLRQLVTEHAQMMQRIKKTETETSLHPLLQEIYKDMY
`C=C(Cl)CCl`: the result was inactive.

Consider `CC12CC1(C)C(=O)N(c1cc(Cl)cc(Cl)c1)C2=O` (configuration not stated), for which the result was inactive.

As to `Cl/C=C/Cl`, the outcome was inactive.

With `CCCCOCC1CO1` (configuration not stated), the outcome was inactive.

As for `O=C(O)c1cccc(Cl)c1`, the outcome was inactive.

On to `C1CC2OC2CC1C1CO1` (configuration not stated), for which the result was inactive.

In the case of `Oc1c(Cl)cccc1Cl`, the result was inactive.

Turning to `ClCCOCCCl`, the outcome was inactive.

In the case of `CCNCC`, the result was inactive.

As for `CC(C)C#N`, the outcome was inactive.

In the case of `Cl/C=C\Cl`, the outcome was inactive.

As to `c1ccc2c(c1)CCNC2`, the result was inactive.

For the molecule `CCBr`, the outcome was inactive.

As for `O=[N+]([O-])c1ccc(Cl)c(Cl)c1Cl`, the result was inactive.

With `N#CCCC#N`, the result was inactive.

On to `Cc1ccccc1[N+](=O)[O-]`, for which the result was inactive.

As to `C=CC(=O)OCCN(C)C`, the result was inactive.

For the molecule `CC(C)(C)C(O)(CCc1ccc(Cl)cc1)Cn1cncn1` (configuration not stated), the outcome was inactive.

Consider `CN=C=O`, for which the result was inactive.

Regarding `c1ccc(C2CO2)cc1` (configuration not stated), the outcome was inactive.

Regarding `OCC(Cl)CCl` (configuration not stated), the outcome was inactive.

As to `COc1ccc(C=O)cc1`, the outcome was inactive.

On to `Nc1ccc(Cl)c(Cl)c1`, for which the outcome was inactive.

`CC(=O)CCC(C)=O`: the result was inactive.

Regarding `C=CC(=O)OCC(CC)CCCC` (configuration not stated), the outcome was inactive.

For the molecule `CC(C#N)CCC#N` (configuration not stated), the result was inactive.

The target of a further test is Peroxisome proliferator-activated receptor gamma (Homo sapiens) (UniProt P37231). The experiment in a line: qHTS assay for small molecule agonists of peroxisome proliferator-activated receptor gamma signaling (AID 588536; active means well fitted curve in the direction sought with a large enough effect in the signal ratio, with a control signal flat, not every such curve was filed as active; the % refers to the signal ratio). To be noted: HEK293 PPARg-UAS-bla, beta-lactamase ratio, 16 h, percent of rosiglitazone response, DMSO as zero; series mostly up to 76.7 µM. The essentials:
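Beta-lactamase reporter read-out: CCF4 fluorescence (ex 405, em 460/530 nm) after 2 h at RT. HEK293 GeneBLAzer cells were treated for 16 h at 37 C. Hill fits gave EC50 and efficacy versus 2 uM rosiglitazone (100%) and DMSO (0%).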
Take `Oc1cccc(Cl)c1Cl`: the result was inactive.

For `CCC/C=N/O`, the outcome was inactive.

As for `Nc1cccc2ccccc12`, the outcome was inactive.

For the molecule `Cc1cnc[nH]1`, the result was inactive.

For the molecule `CN(C)N=O`, the result was inactive.

Take `COc1c(C(C)(C)C)cc([N+](=O)[O-])c(C)c1[N+](=O)[O-]`: the result was inactive.

Take `C=C(Cl)CCl`: the result was inactive.

For `ClCCOCOCCCl`, the result was inactive.

Consider `CC12CC1(C)C(=O)N(c1cc(Cl)cc(Cl)c1)C2=O` (configuration not stated), for which the outcome was inactive.

With `CC(C)(Cl)[N+](=O)[O-]`, the outcome was inactive.

For the molecule `CCCCOCC1CO1` (configuration not stated), the outcome was inactive.

As for `O=C(O)c1cccc(Cl)c1`, the outcome was inactive.

For `C1CC2OC2CC1C1CO1` (configuration not stated), the outcome was inactive.

Take `Oc1c(Cl)cccc1Cl`: the result was inactive.

Regarding `ClCCOCCCl`, the result was inactive.

Take `CCNCC`: the result was inactive.

Regarding `CC(C)C#N`, the outcome was inactive.

With `c1ccc2c(c1)CCNC2`, the result was inactive.

For `O=[N+]([O-])c1ccc(Cl)c(Cl)c1Cl`, the outcome was inactive.

As for `N#CCCC#N`, the result was inactive.

For `Cc1ccccc1[N+](=O)[O-]`, the result was inactive.

As for `OCCBr`, the outcome was inactive.

Consider `C=CC(=O)OCCN(C)C`, for which the outcome was inactive.

Regarding `CC(C)(C)C(O)(CCc1ccc(Cl)cc1)Cn1cncn1` (configuration not stated), the result was inactive.

For the molecule `N#CCCCCC#N`, the outcome was inactive.

For `c1ccc(C2CO2)cc1` (configuration not stated), the outcome was inactive.

In the case of `CCCCCC[N+](=O)[O-]`, the result was inactive.

As for `OCC(Cl)CCl` (configuration not stated), the result was inactive.

For the molecule `COc1ccc(C=O)cc1`, the result was inactive.

Regarding `Nc1ccc(Cl)c(Cl)c1`, the result was inactive.

For the molecule `CC(=O)CCC(C)=O`, the outcome was inactive.

As to `C=CC(=O)OCC(CC)CCCC` (configuration not stated), the outcome was inactive.

Take `CC(C#N)CCC#N` (configuration not stated): the result was inactive.

For a further test the target is unchanged. The experiment in a line: qHTS assay for small molecule antagonists of peroxisome proliferator-activated receptor gamma signaling (AID 588537; active means well fitted inhibition curve with a large enough effect in the signal ratio, with a control signal flat, not every such curve was filed as active; the % refers to the signal ratio;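 further: reporter cells co-stimulated with 50 nM rosiglitazone agonist during compound treatment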). As to conditions: HEK293 PPARg-UAS-bla, beta-lactamase ratio, antagonist mode; series mostly up to 76.8 µM. The essentials: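 Fluorescence at 460 and 530 nm (405 nm excitation) reported beta-lactamase cleavage of CCF4 after 2 h room-temperature loading. HEK293 reporter cells in 1% charcoal/dextran-treated FBS had received compound and rosiglitazone for 16 h.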
In the case of `Oc1cccc(Cl)c1Cl`, the Potency result was “inactive”.

With `CCC/C=N/O`, the Potency entry was “inactive”.

Take `COc1c(C(C)(C)C)cc([N+](=O)[O-])c(C)c1[N+](=O)[O-]`: the Potency entry is “inactive”.

In the case of `ClCCOCOCCCl`, the Potency result was “inactive”.

As to `CC12CC1(C)C(=O)N(c1cc(Cl)cc(Cl)c1)C2=O` (configuration not stated), the Potency result is “inactive”.

Consider `CC(C)(Cl)[N+](=O)[O-]`, for which the Potency result was “inactive”.

As for `CCCCOCC1CO1` (configuration not stated), the Potency entry is “inactive”.

Turning to `C1CC2OC2CC1C1CO1` (configuration not stated), the Potency entry is “inactive”.

With `CCNCC`, the Potency result was “inactive”.

For `CC(C)C#N`, the Potency entry is “inactive”.

Take `c1ccc2c(c1)CCNC2`: the Potency result was “inactive”.

In the case of `Cc1ccccc1[N+](=O)[O-]`, the Potency entry was “inactive”.

As for `OCCBr`, the Potency result was “inactive”.

With `CC(C)(C)C(O)(CCc1ccc(Cl)cc1)Cn1cncn1` (configuration not stated), the Potency result is “inactive”.

For the molecule `c1ccc(C2CO2)cc1` (configuration not stated), the Potency result was “inactive”.

As to `OCC(Cl)CCl` (configuration not stated), the Potency result is “inactive”.

Turning to `C=CC(=O)OCC(CC)CCCC` (configuration not stated), the Potency entry was “inactive”.

In the case of `CC(C#N)CCC#N` (configuration not stated), the Potency result is “inactive”.

The next test addresses Vitamin D3 receptor (Homo sapiens) (UniProt P11473). The experiment in a line: qHTS assay for small molecule antagonists of vitamin D receptor signaling (AID 588541).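 Further: receptor activated by calcitriol during compound treatment.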 To be noted: HEK293T VDR-UAS-bla, beta-lactamase ratio, antagonist mode; series mostly up to 76.7 µM. The method in brief:
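VDR-UAS-bla HEK293T cells in 2% charcoal-stripped FBS were stimulated with 1-alpha,25-dihydroxyvitamin D3 (3 nM final) plus compound for 16 h at 37 C. The beta-lactamase CCF4 readout was normalized to 50 nM agonist and DMSO, and Hill fits gave IC50.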
In the case of `Cc1cnc[nH]1`, the result was inactive.

For the molecule `CN(C)N=O`, the outcome was inactive.

As for `ClCCOCOCCCl`, the outcome was inactive.

On to `CC12CC1(C)C(=O)N(c1cc(Cl)cc(Cl)c1)C2=O` (configuration not stated), for which the outcome was inactive.

Take `Cl/C=C/Cl`: the outcome was inactive.

For `CCCCOCC1CO1` (configuration not stated), the outcome was inactive.

As for `O=C(O)c1cccc(Cl)c1`, the result was inactive.

Consider `Brc1cccc(-c2ccccc2)c1`, for which the outcome was inactive.

In the case of `Oc1c(Cl)cccc1Cl`, the outcome was inactive.

For the molecule `CCNCC`, the result was inactive.

Regarding `Cl/C=C\Cl`, the result was inactive.

As to `CCBr`, the outcome was inactive.

For `O=[N+]([O-])c1ccc(Cl)c(Cl)c1Cl`, the result was inactive.

In the case of `N#CCCC#N`, the result was inactive.

As for `OCCBr`, the result was inactive.

With `C=CC(=O)OCCN(C)C`, the result was inactive.

Turning to `CC(C)(C)C(O)(CCc1ccc(Cl)cc1)Cn1cncn1` (configuration not stated), the result was inactive.

Take `N#CCCCCC#N`: the result was inactive.

In the case of `c1ccc(C2CO2)cc1` (configuration not stated), the outcome was inactive.

In the case of `CCCCCC[N+](=O)[O-]`, the outcome was inactive.

Consider `COc1ccc(C=O)cc1`, for which the result was inactive.

In the case of `Nc1ccc(Cl)c(Cl)c1`, the result was inactive.

On to `CC(=O)CCC(C)=O`, for which the outcome was inactive.

As for `C=CC(=O)OCC(CC)CCCC` (configuration not stated), the outcome was inactive.
